Among all 5,500 compounds or so, about 2,000 (36%) were called active. Another 18% or so got no clear call; they are omitted. No stated cut-off is given here; in the data, active means normalized growth mostly below about 0.91 (no sharp cut-off); inconclusive means no clear call, values can overlap the other calls; inactive means mostly above about 0.92. Some of the results follow.
Test: chemical genetic growth profiling, strain panel (AID 1159580);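 further: tested at 20 µM; growth read once vehicle control cultures reached saturation at 30 °C; 1 = growth at the plate median or of vehicle wells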
Conditions: growth OD
[1] = S. cerevisiae deletion strains, locus YHR030C, strain SLT2, stronger effect = lower value

Measured: normalized growth

N#CCS(=O)(=O)c1cccs1
inactive: S. cerevisiae deletion strains, locus YAL013W, strain DEP1, stronger effect = lower value 0.988 | S. cerevisiae deletion strains, locus YBR229C, strain ROT2, stronger effect = lower value 1 | S. cerevisiae deletion strains, locus YDL101C, strain DUN1, stronger effect = lower value 0.983 | S. cerevisiae deletion strains, locus YDR150W, strain NUM1, stronger effect = lower value 0.94 | S. cerevisiae deletion strains, locus YEL061C, strain CIN8, stronger effect = lower value 1.01 | S. cerevisiae deletion strains, locus YGR078C, strain PAC10, stronger effect = lower value 0.979 | [1] 0.996 | S. cerevisiae deletion strains, locus YHR087W, strain rtc3, stronger effect = lower value 1 | S. cerevisiae deletion strains, locus YJR043C, strain POL32, stronger effect = lower value 0.949 | S. cerevisiae deletion strains, locus YJR075W, strain HOC1, stronger effect = lower value 0.993 | S. cerevisiae deletion strains, locus YLR039C, strain RIC1, stronger effect = lower value 1.1 | S. cerevisiae deletion strains, locus YLR058C, strain SHM2 (second series), stronger effect = lower value 1 | S. cerevisiae deletion strains, locus YLR085C, strain ARP6, stronger effect = lower value 0.999 | S. cerevisiae deletion strains, locus YLR262C, strain YPT6, stronger effect = lower value 1.12 | S. cerevisiae deletion strains, locus YML094W, strain GIM5, stronger effect = lower value 0.975 | S. cerevisiae deletion strains, locus YMR219W, strain ESC1, stronger effect = lower value 1 | S. cerevisiae deletion strains, locus YMR263W, strain SAP30, stronger effect = lower value 0.961 | S. cerevisiae deletion strains, locus YNL153C, strain GIM3, stronger effect = lower value 0.968 | S. cerevisiae deletion strains, locus YNL298W, strain CLA4 (second series), stronger effect = lower value 1 | S. cerevisiae deletion strains, locus YNL322C, strain KRE1, stronger effect = lower value 1.02 | S. cerevisiae deletion strains, locus YNR030W, strain Alg12, stronger effect = lower value 0.989 | S. cerevisiae deletion strains, locus YPL055C, strain LGE1, stronger effect = lower value 0.92 | S. cerevisiae deletion strains, locus YPL241C, strain CIN2, stronger effect = lower value 0.983 | S. cerevisiae deletion strains, locus YPR135W, strain CTF4, stronger effect = lower value 0.885 | S. cerevisiae strains, strain wild type, stronger effect = lower value 1.01

CO[C@H]1[C@@H](O)[C@@H](C)O[C@H](O[C@H]2CCC3(C)C4CCC5(C)[C@@H](C6=CC(=O)OC6)CC[C@]5(O)[C@@H]4CC[C@]3(O)C2)[C@@H]1O (stereo not given in full)
inactive: S. cerevisiae deletion strains, locus YAL021C, strain ccr4, stronger effect = lower value 0.993 | S. cerevisiae deletion strains, locus YAL026C, strain drs2, stronger effect = lower value 1.04 | S. cerevisiae deletion strains, locus YAL030W, strain snc1, stronger effect = lower value 1.03 | S. cerevisiae deletion strains, locus YBL061C, strain skt5, stronger effect = lower value 1.05 | S. cerevisiae deletion strains, locus YBR009C, strain hhf1, stronger effect = lower value 1.02 | S. cerevisiae deletion strains, locus YBR023C, strain chs3, stronger effect = lower value 1.03 | S. cerevisiae deletion strains, locus YBR171W, strain sec66, stronger effect = lower value 1.03 | S. cerevisiae deletion strains, locus YBR231C, strain swc5, stronger effect = lower value 1.02 | S. cerevisiae deletion strains, locus YBR279W, strain paf1, stronger effect = lower value 1.02 | S. cerevisiae deletion strains, locus YCL011C, strain gbp2, stronger effect = lower value 1.03 | S. cerevisiae deletion strains, locus YCL016C, strain dcc1, stronger effect = lower value 1.02 | S. cerevisiae deletion strains, locus YCL061C, strain MRC1, stronger effect = lower value 1.02 | S. cerevisiae deletion strains, locus YCL069W, strain vba3, stronger effect = lower value 1.02 | S. cerevisiae deletion strains, locus YCR088W, strain abp1, stronger effect = lower value 1.02 | S. cerevisiae deletion strains, locus YDL005C, strain med2, stronger effect = lower value 1.03 | S. cerevisiae deletion strains, locus YDL040C, strain nat1, stronger effect = lower value 1 | S. cerevisiae deletion strains, locus YDR001C, strain nth1, stronger effect = lower value 1.02 | S. cerevisiae deletion strains, locus YDR069C, strain doa4, stronger effect = lower value 1.03 | S. cerevisiae deletion strains, locus YDR137W, strain rgp1, stronger effect = lower value 1.04 | S. cerevisiae deletion strains, locus YDR159W, strain sac3, stronger effect = lower value 1.04 | S. cerevisiae deletion strains, locus YDR195W, strain ref2 1.01 | S. cerevisiae deletion strains, locus YDR297W, strain sur2, stronger effect = lower value 1.04 | S. cerevisiae deletion strains, locus YDR334W, strain swr1, stronger effect = lower value 1.02 | S. cerevisiae deletion strains, locus YDR335W, strain msn5, stronger effect = lower value 1.02 | S. cerevisiae deletion strains, locus YDR392W, strain spt3, stronger effect = lower value 1.02 | S. cerevisiae deletion strains, locus YEL003W, strain gim4, stronger effect = lower value 1.02 | S. cerevisiae deletion strains, locus YEL037C, strain rad23, stronger effect = lower value 1.02 | S. cerevisiae deletion strains, locus YEL061C, strain CIN8 (second series), stronger effect = lower value 1.02 | S. cerevisiae deletion strains, locus YER015W, strain faa2, stronger effect = lower value 1.02 | S. cerevisiae deletion strains, locus YER016W, strain bim1, stronger effect = lower value 1.02 | S. cerevisiae deletion strains, locus YER111C, strain swi4, stronger effect = lower value 1.03 | S. cerevisiae deletion strains, locus YER155C, strain BEM2 (second series), stronger effect = lower value 1.04 | S. cerevisiae deletion strains, locus YFR010W, strain ubp6, stronger effect = lower value 1.04 | S. cerevisiae deletion strains, locus YGL167C, strain pmr1, stronger effect = lower value 1.03 | S. cerevisiae deletion strains, locus YGL173C, strain kem1, stronger effect = lower value 1.04 | S. cerevisiae deletion strains, locus YGL227W, strain vid30, stronger effect = lower value 1.01 | S. cerevisiae deletion strains, locus YGL240W, strain doc1, stronger effect = lower value 1.04 | S. cerevisiae deletion strains, locus YGL253W, strain hxk2, stronger effect = lower value 1.03 | S. cerevisiae deletion strains, locus YHR013C, strain ard1, stronger effect = lower value 1.04 | S. cerevisiae deletion strains, locus YHR027C, strain rpn1, stronger effect = lower value 1.05 | [1] 1.05 | S. cerevisiae deletion strains, locus YHR079C, strain IRE1, stronger effect = lower value 1.08 | S. cerevisiae deletion strains, locus YHR142W, strain chs7, stronger effect = lower value 1.03 | S. cerevisiae deletion strains, locus YJL092W, strain hpr5, stronger effect = lower value 1.02 | S. cerevisiae deletion strains, locus YJL095W, strain BCK1 (second series), stronger effect = lower value 1.02 | S. cerevisiae deletion strains, locus YJL095W, strain BCK1, stronger effect = lower value 1.04 | S. cerevisiae deletion strains, locus YJL115W, strain asf1, stronger effect = lower value 1.04 | S. cerevisiae deletion strains, locus YJL129C, strain trk1, stronger effect = lower value 1.03 | S. cerevisiae deletion strains, locus YJL154C, strain vps35, stronger effect = lower value 1.02 | S. cerevisiae deletion strains, locus YJL164C, strain tpk1, stronger effect = lower value 1.01 | S. cerevisiae deletion strains, locus YJL166W, strain qcr8, stronger effect = lower value 1.03 | S. cerevisiae deletion strains, locus YJL187C, strain SWE1, stronger effect = lower value 1.03 | S. cerevisiae deletion strains, locus YJR066W, strain TOR1, stronger effect = lower value 1.01 | S. cerevisiae deletion strains, locus YKL160W, strain elf1, stronger effect = lower value 1.01 | S. cerevisiae deletion strains, locus YKR026C, strain gcn3, stronger effect = lower value 1.02 | S. cerevisiae deletion strains, locus YKR091W, strain srl3, stronger effect = lower value 1.02 | S. cerevisiae deletion strains, locus YLL001W, strain dnm1, stronger effect = lower value 1.03 | S. cerevisiae deletion strains, locus YLL026W, stronger effect = lower value 1.03 | S. cerevisiae deletion strains, locus YLL041C, strain sdh2, stronger effect = lower value 1.02 | S. cerevisiae deletion strains, locus YLR027C, strain aat2, stronger effect = lower value 1 | S. cerevisiae deletion strains, locus YLR113W, strain HOG1, stronger effect = lower value 0.976 | S. cerevisiae deletion strains, locus YLR221C, strain rsa3, stronger effect = lower value 1.03 | S. cerevisiae deletion strains, locus YLR258W, strain gsy2, stronger effect = lower value 1 | S. cerevisiae deletion strains, locus YLR262C, strain YPT6 (second series), stronger effect = lower value 1.03 | S. cerevisiae deletion strains, locus YLR320W, strain mms22, stronger effect = lower value 1.03 | S. cerevisiae deletion strains, locus YLR342W, strain FKS1, stronger effect = lower value 1.03 | S. cerevisiae deletion strains, locus YLR357W, strain rsc2, stronger effect = lower value 1.06 | S. cerevisiae deletion strains, locus YLR370C, strain arc18, stronger effect = lower value 1.01 | S. cerevisiae deletion strains, locus YLR384C, strain iki3, stronger effect = lower value 1.04 | S. cerevisiae deletion strains, locus YML120C, strain ndi1, stronger effect = lower value 1.01 | S. cerevisiae deletion strains, locus YMR058W, strain fet3, stronger effect = lower value 1.03 | S. cerevisiae deletion strains, locus YMR125W, strain sto1, stronger effect = lower value 1.03 | S. cerevisiae deletion strains, locus YMR129W, stronger effect = lower value 1.02 | S. cerevisiae deletion strains, locus YMR205C, strain PFK2, stronger effect = lower value 1.06 | S. cerevisiae deletion strains, locus YMR231W, strain pep5, stronger effect = lower value 1 | S. cerevisiae deletion strains, locus YNL071W, strain lat1, stronger effect = lower value 1.02 | S. cerevisiae deletion strains, locus YNL183C, strain NPR1, stronger effect = lower value 1 | S. cerevisiae deletion strains, locus YNL209W, strain ssb2, stronger effect = lower value 1.02 | S. cerevisiae deletion strains, locus YNL248C, strain rpa49, stronger effect = lower value 1.03 | S. cerevisiae deletion strains, locus YNL322C, strain KRE1 (second series), stronger effect = lower value 1.02 | S. cerevisiae deletion strains, locus YNR049C, strain mso1, stronger effect = lower value 1.04 | S. cerevisiae deletion strains, locus YOR001W, strain rrp6, stronger effect = lower value 1.03 | S. cerevisiae deletion strains, locus YOR070C, strain gyp1, stronger effect = lower value 1.02 | S. cerevisiae deletion strains, locus YOR080W, strain dia2, stronger effect = lower value 1.04 | S. cerevisiae deletion strains, locus YOR083W, strain WHI5, stronger effect = lower value 1.02 | S. cerevisiae deletion strains, locus YOR106W, strain vam3, stronger effect = lower value 1.03 | S. cerevisiae deletion strains, locus YOR231W, strain MKK1, stronger effect = lower value 1.04 | S. cerevisiae deletion strains, locus YOR265W, strain rbl2, stronger effect = lower value 1.04 | S. cerevisiae deletion strains, locus YOR270C, strain vph1, stronger effect = lower value 1.08 | S. cerevisiae deletion strains, locus YOR290C, strain snf2, stronger effect = lower value 1.01 | S. cerevisiae deletion strains, locus YPL051W, strain arl3, stronger effect = lower value 1.01 | S. cerevisiae deletion strains, locus YPL078C, strain atp4, stronger effect = lower value 1.02 | S. cerevisiae deletion strains, locus YPL106C, strain sse1, stronger effect = lower value 1.02 | S. cerevisiae deletion strains, locus YPL240C, strain hsp82, stronger effect = lower value 1.01 | S. cerevisiae deletion strains, locus YPL256C, strain CLN2, stronger effect = lower value 1.08
